{"source": "the supplement of paper PMC8728848", "binders": {"B1": {"name": "Gal 3 (Canis lupus) (protein)", "chain": "MADSFSLNDALSGSGNPNPQGWPGPWGNQPAGAGGYPGASYPGAYPGQAPPGGYPGQAPPGGYPGQAPPGGYPGQAPPGGYPGQAPPGGYPGQAPPGTYPGPTAPAYPGPTAPGTQPGQPSGPGAYPPPGQPSAPGAYPAAGPFGIPAGPLTVPYDLPLPGGVKPRMLITILGTVRPSANRLALDFKRGNDVAFHFNPRFNEDNKRVIVCNTKLDNIWGKEERQAAFPFESGKPFKIQVLVESDHFKVAVNDAHLLQYNHRMKNLPEISKLGISGDIDLTSASYAMI"}}, "assay_in_all_cases": "glycan array binding signal (z-score within array); higher = stronger binding", "settings_in_all_cases": "glycan notation: IUPAC condensed, linker removed", "key": {"[1]": {"target": "Fuc(a1-2)Gal(b1-3)GlcNAc(b1-3)[Gal(b1-4)GlcNAc(b1-6)]Gal(b1-4)Glc", "outline": "(§1)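 The Consortium for Functional Glycomics database supplied 3228 glycan arrays, of which those lacking an available protein sequence were dropped. The binding signal, a within-array Z-score, was averaged across arrays of the same protein sequence and across linkers. Negative scores can be read as non-binding.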"}, "[2]": {"target": "Fuc(a1-2)Gal(b1-4)[Fuc(a1-3)]GlcNAc", "outline": "as §1"}, "[3]": {"target": "Fuc(a1-2)[Gal(a1-3)]Gal(b1-4)GlcNAc(b1-2)Man(a1-3)[Fuc(a1-2)[Gal(a1-3)]Gal(b1-4)GlcNAc(b1-2)Man(a1-6)]Man(b1-4)GlcNAc(b1-4)GlcNAc", "outline": "as §1"}, "[4]": {"target": "Fuc(a1-2)[Gal(a1-3)]Gal(b1-4)GlcNAc(b1-2)Man(a1-3)[Fuc(a1-2)[Gal(a1-3)]Gal(b1-4)GlcNAc(b1-2)Man(a1-6)]Man(b1-4)GlcNAc(b1-4)[Fuc(a1-6)]GlcNAc", "outline": "as §1"}, "[5]": {"target": "Fuc(a1-2)[Gal(a1-3)]Gal(b1-4)[Fuc(a1-3)]Glc", "outline": "as §1"}, "[6]": {"target": "Fuc(a1-2)[GalNAc(a1-3)]Gal(b1-4)GlcNAc(b1-2)Man(a1-3)[Fuc(a1-2)[GalNAc(a1-3)]Gal(b1-4)GlcNAc(b1-2)Man(a1-6)]Man(b1-4)GlcNAc(b1-4)GlcNAc", "outline": "as §1"}, "[7]": {"target": "Fuc(a1-2)[GalNAc(a1-3)]Gal(b1-4)GlcNAc(b1-3)Gal(b1-4)GlcNAc", "outline": "as §1"}, "[8]": {"target": "Fuc(a1-2)[GalNAc(a1-3)]Gal(b1-4)GlcNAc(b1-3)Gal(b1-4)GlcNAc(b1-3)Gal(b1-4)GlcNAc", "outline": "as §1"}, "Gal(b1-3)GlcNAc": {"target": "Gal(b1-3)GlcNAc", "outline": "as §1"}, "[9]": {"target": "Gal(b1-3)GlcNAc(b1-3)Gal(b1-4)Glc", "outline": "as §1"}, "[10]": {"target": "Gal(b1-3)[Neu5Ac(b2-6)]GalNAc", "outline": "as §1"}, "[11]": {"target": "Gal(b1-4)GlcNAc(b1-3)Gal(b1-4)Glc", "outline": "as §1"}, "[12]": {"target": "Gal(b1-4)GlcNAc(b1-3)Gal(b1-4)GlcNAc(b1-3)Gal(b1-4)GlcNAc", "outline": "as §1"}, "[13]": {"target": "GalNAc(a1-3)GalNAc(a1-3)Gal(a1-4)Gal(b1-4)GlcNAc", "outline": "as §1"}, "[14]": {"target": "GalNAc(b1-3)Gal(a1-6)Gal(b1-4)Glc", "outline": "as §1"}, "[15]": {"target": "GlcNAc(a1-4)Gal(b1-4)GlcNAc(b1-3)Gal(b1-4)GlcNAc(b1-3)Gal(b1-4)GlcNAc", "outline": "as §1"}, "[16]": {"target": "GlcNAc(a1-6)Gal(b1-4)GlcNAc", "outline": "as §1"}, "GlcNAc(b1-3)Gal": {"target": "GlcNAc(b1-3)Gal", "outline": "as §1"}, "Kdn(a2-3)Gal(b1-3)GlcNAc": {"target": "Kdn(a2-3)Gal(b1-3)GlcNAc", "outline": "as §1"}, "Man(b1-4)GlcNAc": {"target": "Man(b1-4)GlcNAc", "outline": "as §1"}, "[17]": {"target": "Neu5Ac(a2-3)Gal(b1-3)[Fuc(a1-4)]GlcNAc(b1-3)Gal(b1-3)[Fuc(a1-4)]GlcNAc", "outline": "as §1"}, "Neu5Ac(a2-3)Gal(b1-4)Glc": {"target": "Neu5Ac(a2-3)Gal(b1-4)Glc", "outline": "as §1"}, "[18]": {"target": "Neu5Ac(a2-3)Gal(b1-4)GlcNAc(b1-3)Gal(b1-4)GlcNAc", "outline": "as §1"}, "[19]": {"target": "Neu5Ac(a2-3)Gal(b1-4)GlcNAc(b1-3)GalNAc", "outline": "as §1"}, "[20]": {"target": "Neu5Ac(a2-3)[Neu5Ac(a2-6)]GalNAc", "outline": "as §1"}, "Neu5Ac(a2-6)Gal(b1-4)Glc": {"target": "Neu5Ac(a2-6)Gal(b1-4)Glc", "outline": "as §1"}, "[21]": {"target": "Neu5Ac(a2-6)Gal(b1-4)GlcNAc(b1-3)Gal(b1-4)GlcNAc(b1-3)Gal(b1-4)GlcNAc", "outline": "as §1"}, "[22]": {"target": "Neu5Ac(a2-6)Gal(b1-4)GlcNAc(b1-3)Gal(b1-4)[Fuc(a1-3)]GlcNAc(b1-3)Gal(b1-4)[Fuc(a1-3)]GlcNAc", "outline": "as §1"}, "Neu5Ac(a2-6)GalNAc": {"target": "Neu5Ac(a2-6)GalNAc", "outline": "as §1"}, "[23]": {"target": "Neu5Gc(b2-6)Gal(b1-4)GlcNAc", "outline": "as §1"}}, "note": "About 410 targets per protein were measured; listed, in parts, are those with the strongest signals and a random draw of the rest.", "data": [{"binder": "B1", "values": [{"measurement": "glycan array binding signal (z-score)", "setting": "[1]", "result": -0.147}, {"measurement": "glycan array binding signal (z-score)", "setting": "[2]", "result": -0.259}, {"measurement": "glycan array binding signal (z-score)", "setting": "[3]", "result": 7.41}, {"measurement": "glycan array binding signal (z-score)", "setting": "[4]", "result": 4.22}, {"measurement": "glycan array binding signal (z-score)", "setting": "[5]", "result": -0.118}, {"measurement": "glycan array binding signal (z-score)", "setting": "[6]", "result": 7.54}, {"measurement": "glycan array binding signal (z-score)", "setting": "[7]", "result": 5.05}, {"measurement": "glycan array binding signal (z-score)", "setting": "[8]", "result": 5.42}, {"measurement": "glycan array binding signal (z-score)", "setting": "Gal(b1-3)GlcNAc", "result": -0.231}, {"measurement": "glycan array binding signal (z-score)", "setting": "[9]", "result": -0.074}, {"measurement": "glycan array binding signal (z-score)", "setting": "[10]", "result": -0.259}, {"measurement": "glycan array binding signal (z-score)", "setting": "[11]", "result": 0.512}, {"measurement": "glycan array binding signal (z-score)", "setting": "[12]", "result": 5.09}, {"measurement": "glycan array binding signal (z-score)", "setting": "[13]", "result": -0.258}, {"measurement": "glycan array binding signal (z-score)", "setting": "[14]", "result": -0.254}, {"measurement": "glycan array binding signal (z-score)", "setting": "[15]", "result": 3.48}, {"measurement": "glycan array binding signal (z-score)", "setting": "[16]", "result": -0.252}, {"measurement": "glycan array binding signal (z-score)", "setting": "GlcNAc(b1-3)Gal", "result": -0.264}, {"measurement": "glycan array binding signal (z-score)", "setting": "Kdn(a2-3)Gal(b1-3)GlcNAc", "result": -0.149}, {"measurement": "glycan array binding signal (z-score)", "setting": "Man(b1-4)GlcNAc", "result": -0.261}, {"measurement": "glycan array binding signal (z-score)", "setting": "[17]", "result": -0.23}, {"measurement": "glycan array binding signal (z-score)", "setting": "Neu5Ac(a2-3)Gal(b1-4)Glc", "result": -0.247}, {"measurement": "glycan array binding signal (z-score)", "setting": "[18]", "result": 0.679}, {"measurement": "glycan array binding signal (z-score)", "setting": "[19]", "result": -0.205}, {"measurement": "glycan array binding signal (z-score)", "setting": "[20]", "result": -0.261}, {"measurement": "glycan array binding signal (z-score)", "setting": "Neu5Ac(a2-6)Gal(b1-4)Glc", "result": -0.246}, {"measurement": "glycan array binding signal (z-score)", "setting": "[21]", "result": 5.91}, {"measurement": "glycan array binding signal (z-score)", "setting": "[22]", "result": -0.23}, {"measurement": "glycan array binding signal (z-score)", "setting": "Neu5Ac(a2-6)GalNAc", "result": -0.257}, {"measurement": "glycan array binding signal (z-score)", "setting": "[23]", "result": -0.25}]}]}
